According to PubChem BioAssay (Tox21):
Where “and” joins values, the source holds several entries; their conditions need not be identical. Equal entries are not always repeated. Inconclusive results are not listed. A call without a number means that no potency is given here. A structure can be active in one record and inactive in another. Calls of active or inactive are those of the source. The call rests on the fitted dose curve; in most records, active means well fitted curve in the direction sought with a large enough effect in the repeat runs; inconclusive means weak or mixed curves; inactive means no such curve, though single readings can be large; an effect the other way counts as inactive or inconclusive.

Assay: A CellTox Green Cytotoxicity Assay to monitor cytotoxicity in HEK293 cells - 40 hour (AID 1224871); further: nearly all actives have a fitted effect of over 45% in size; further: potency means the concentration at half of the fitted maximal effect
Settings: CellTox Green fluorescence; series mostly up to 76.8 µM
Procedure, shortened: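 Fluorescence intensity, read at 0, 8, 16, 24, 32 and 40 h of compound treatment, reflected dye binding to DNA of dead HEK293 cells; compounds (23 nL, DMSO) were added 5 h after plating cells with reagent.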

| Compound | Potency |
| --- | --- |
| Nc1ccc(Cl)cc1N | 21.9 µM (active) |
| O=[N+]([O-])c1ccc(O)c([N+](=O)[O-])c1 | inactive |
| C=C(C)C(=O)OCC1CO1 (stereo not drawn) | inactive |
| c1ccc(P(c2ccccc2)c2ccccc2)cc1 | inactive |
| Clc1nc(Cl)nc(Cl)n1 | inactive |
| CCC(C)(c1ccc(O)cc1)c1ccc(O)cc1 | inactive |
| Nc1cccnc1 | inactive |
| Cc1c(COC(=O)[C@@H]2[C@H](/C=C(\Cl)C(F)(F)F)C2(C)C)cccc1-c1ccccc1 | inactive |
| Oc1ccc(-c2ccccc2)cc1 | 19.2 µM (active) |
| CN(C)C(=O)Nc1ccc(Cl)cc1 | inactive |
| Oc1cc(Cl)ccc1Cl | inactive |
| Oc1c(Cl)c(Cl)c(Cl)c(Cl)c1Cl | inactive |
| S=C1NCCN1 | inactive |
| Cc1ccc(N)c(N)c1 | inactive |
| CC(C)(C)c1ccccc1O | 39.4 µM (active) |
| Nc1ccncc1 | inactive |
| O=Cc1ccco1 | 21.1 µM (active) |
| Cc1ccc2c(c1N)C(=O)c1ccccc1C2=O | inactive |

| Compound | Potency |
| --- | --- |
| CCOc1cc(Oc2ccc(C(F)(F)F)cc2Cl)ccc1[N+](=O)[O-] | inactive |
| CC(C)NC(C)C | inactive |
| O=C(Nc1ccc(Br)cc1)c1cc(Br)cc(Br)c1O | 38.9 µM (active) and inactive |
| C#CCOS(=O)OC1CCCCC1Oc1ccc(C(C)(C)C)cc1 (stereo not drawn) | 21.9 µM (active) |
| CC(C)=CC1C(C(=O)OCc2coc(Cc3ccccc3)c2)C1(C)C (stereo not drawn) | inactive |
| Brc1ccc(Oc2cc(Br)c(Br)cc2Br)c(Br)c1 | inactive |
| Cc1cccc(N)c1N | inactive |
| CN(C)c1ccc(C(=O)c2ccc(N(C)C)cc2)cc1 | inactive |
| C#C[C@]1(O)CC[C@H]2[C@@H]3CCC4=CC(=O)CC[C@]4(C)[C@H]3CC[C@@]21C | 49 µM (active) |
| O=C(NC(=O)c1c(F)cccc1F)Nc1ccc(Cl)cc1 | inactive |
| CC(C)C(=O)OCC(C)(C)C(OC(=O)C(C)C)C(C)C (stereo not drawn) | inactive |
| Cc1ccc(OP(=O)(Oc2ccc(C)cc2)Oc2ccc(C)cc2)cc1 | inactive |
| CCOC(=S)S | inactive |
| CCOC(=O)C(C)OC(=O)c1cc(Oc2ccc(C(F)(F)F)cc2Cl)ccc1[N+](=O)[O-] (stereo not drawn) | inactive |
| CC(C)(OOC(C)(C)c1ccccc1)c1ccccc1 | 24.2 µM (active) and 49 µM (active) |
| CC(C)Oc1cc(-n2nc(C(C)(C)C)oc2=O)c(Cl)cc1Cl | 682 nM (active) and inactive |
| NCc1cccnc1 | inactive |

Assay: qHTS RealTime-Glo MT Cell Viability Assay in HEK293 cells - 16 hour (AID 1224872); further: nearly all actives have a fitted effect of over 50% in size; further: potency means the concentration at half of the fitted maximal effect
Settings: RealTime-Glo luminescence; series mostly up to 76.8 µM
Procedure, shortened: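 Reads taken at 0, 8, 16, 24, 32 and 40 h from the same wells. HEK293 cells (600/well) carried RealTime-Glo reagents from seeding, with compound added after a 5 h settle at 37 C.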

| Compound | Potency |
| --- | --- |
| O=[N+]([O-])c1ccc(O)c([N+](=O)[O-])c1 | inactive |
| C=C(C)C(=O)OCC1CO1 (stereo not drawn) | inactive |
| c1ccc(P(c2ccccc2)c2ccccc2)cc1 | inactive |
| Clc1nc(Cl)nc(Cl)n1 | inactive |
| Nc1cccnc1 | inactive |
| CCCCCc1cc(O)cc(O)c1 | 24.5 µM (active) |
| CN(C)C(=O)Nc1ccc(Cl)cc1 | inactive |
| Oc1cc(Cl)ccc1Cl | inactive |
| Oc1c(Cl)c(Cl)c(Cl)c(Cl)c1Cl | inactive |
| S=C1NCCN1 | inactive |
| CC(C)(C)c1ccccc1O | inactive |
| Nc1ccncc1 | inactive |
| O=Cc1ccco1 | inactive |
| Cc1ccc2c(c1N)C(=O)c1ccccc1C2=O | 8.62 µM (active) and 8.71 µM (active) |
| ClC1C(Cl)C(Cl)C(Cl)C(Cl)C1Cl (stereo not drawn) | inactive and 49 µM (active) |
| CC(C)NC(C)C | inactive |
| O=C(Nc1ccc(Br)cc1)c1cc(Br)cc(Br)c1O | inactive |
| C#CCOS(=O)OC1CCCCC1Oc1ccc(C(C)(C)C)cc1 (stereo not drawn) | 17.4 µM (active) and 19.5 µM (active) |
| CC(C)=CC1C(C(=O)OCc2coc(Cc3ccccc3)c2)C1(C)C (stereo not drawn) | inactive |
| Cc1cccc(N)c1N | inactive |
| C#C[C@]1(O)CC[C@H]2[C@@H]3CCC4=CC(=O)CC[C@]4(C)[C@H]3CC[C@@]21C | inactive |
| O=C(NC(=O)c1c(F)cccc1F)Nc1ccc(Cl)cc1 | inactive |
| CC(C)C(=O)OCC(C)(C)C(OC(=O)C(C)C)C(C)C (stereo not drawn) | inactive |
| Cc1ccc(OP(=O)(Oc2ccc(C)cc2)Oc2ccc(C)cc2)cc1 | inactive |
| c1ccc(N=Nc2ccccc2)cc1 | inactive |
| CCOC(=S)S | inactive |
| CCOC(=O)C(C)OC(=O)c1cc(Oc2ccc(C(F)(F)F)cc2Cl)ccc1[N+](=O)[O-] (stereo not drawn) | 30.7 µM (active) |
| CC(C)(OOC(C)(C)c1ccccc1)c1ccccc1 | inactive |
| NCc1cccnc1 | inactive |

Assay: qHTS RealTime-Glo MT Cell Viability Assay in HepG2 cells - 8 hour (AID 1224873); further: nearly all actives have a fitted effect of over 55% in size
Settings: RealTime-Glo luminescence; series mostly up to 76.8 µM
Procedure, shortened: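 HepG2 cells (600/well) mixed with RealTime-Glo MT reagent, settled 5 h at 37 C/5% CO2 before compound addition. Nonlytic NanoLuc luminescence from viable-cell prosubstrate reduction read repeatedly during 40 h treatment at 37 C.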

| Compound | Potency |
| --- | --- |
| Nc1ccc(Cl)cc1N | inactive |
| O=[N+]([O-])c1ccc(O)c([N+](=O)[O-])c1 | inactive |
| C=C(C)C(=O)OCC1CO1 (stereo not drawn) | inactive |
| c1ccc(P(c2ccccc2)c2ccccc2)cc1 | inactive |
| Clc1nc(Cl)nc(Cl)n1 | inactive |
| CCC(C)(c1ccc(O)cc1)c1ccc(O)cc1 | inactive |
| Nc1cccnc1 | inactive |
| Cc1c(COC(=O)[C@@H]2[C@H](/C=C(\Cl)C(F)(F)F)C2(C)C)cccc1-c1ccccc1 | inactive |
| Oc1ccc(-c2ccccc2)cc1 | inactive |
| CN(C)C(=O)Nc1ccc(Cl)cc1 | inactive |
| Oc1cc(Cl)ccc1Cl | inactive |
| Oc1c(Cl)c(Cl)c(Cl)c(Cl)c1Cl | inactive |
| S=C1NCCN1 | inactive |
| Cc1ccc(N)c(N)c1 | inactive |
| CC(C)(C)c1ccccc1O | inactive |
| Nc1ccncc1 | inactive |
| O=Cc1ccco1 | inactive |

| Compound | Potency |
| --- | --- |
| CCOc1cc(Oc2ccc(C(F)(F)F)cc2Cl)ccc1[N+](=O)[O-] | inactive |
| ClC1C(Cl)C(Cl)C(Cl)C(Cl)C1Cl (stereo not drawn) | inactive |
| CC(C)NC(C)C | inactive |
| O=C(Nc1ccc(Br)cc1)c1cc(Br)cc(Br)c1O | inactive |
| CC(C)=CC1C(C(=O)OCc2coc(Cc3ccccc3)c2)C1(C)C (stereo not drawn) | inactive |
| Brc1ccc(Oc2cc(Br)c(Br)cc2Br)c(Br)c1 | inactive |
| Cc1cccc(N)c1N | inactive |
| CN(C)c1ccc(C(=O)c2ccc(N(C)C)cc2)cc1 | inactive |
| C#C[C@]1(O)CC[C@H]2[C@@H]3CCC4=CC(=O)CC[C@]4(C)[C@H]3CC[C@@]21C | inactive |
| O=C(NC(=O)c1c(F)cccc1F)Nc1ccc(Cl)cc1 | inactive |
| CC(C)C(=O)OCC(C)(C)C(OC(=O)C(C)C)C(C)C (stereo not drawn) | inactive |
| Cc1ccc(OP(=O)(Oc2ccc(C)cc2)Oc2ccc(C)cc2)cc1 | inactive |
| c1ccc(N=Nc2ccccc2)cc1 | inactive |
| CCOC(=S)S | inactive |
| CC(C)(OOC(C)(C)c1ccccc1)c1ccccc1 | inactive |
| CC(C)Oc1cc(-n2nc(C(C)(C)C)oc2=O)c(Cl)cc1Cl | inactive |
| NCc1cccnc1 | inactive |
